Test results from PubChem BioAssay (NCI).
This is part of a sample that, as a whole, favours compounds with a hit. Of some 79,000 tested, about 15% had one in any assay. Active and inactive are the calls of the source. Rule as the data show it: active = growth inhibition above about 70%; inactive = the rest.

Assays:
[1] = NCI Yeast Anticancer Drug Screen. Data for the rad50 strain (AID 155);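 also: 0% = growth of vehicle-only cultures of the same strain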; details: S. cerevisiae rad50 strain growth inhibition; at 50.0 µM; active compounds read high
In short: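 Cells are treated with compound, grown, and their growth is then scored against vehicle-only cultures of the same repair-deficient yeast strain.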

[2] = NCI Yeast Anticancer Drug Screen. Data for the mec2-1 strain (AID 157); details: S. cerevisiae mec2-1 strain, at 50.0 µM, active compounds read high
In short: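 Strain: mec2-1 (DNA repair/cell cycle alteration). Compound exposure, then growth measured; inhibition expressed relative to vehicle.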

[3] = NCI Yeast Anticancer Drug Screen. Data for the sgs1 mgt1 strain (AID 161);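 also: 0% = growth of cultures given vehicle only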; details: S. cerevisiae sgs1 mgt1 strain, at 50.0 µM, active compounds read high
In short: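 Genetically altered yeast, compound exposure, growth inhibition relative to vehicle.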

[4] = NCI Yeast Anticancer Drug Screen. Data for the cln2 rad14 strain (AID 165);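 also: 0% = growth equal to vehicle treated cultures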; details: S. cerevisiae cln2 rad14 strain, at 50.0 µM, active compounds read high
In short: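 Compounds are applied to the cln2 rad14 yeast strain, and growth is then compared with that of vehicle-treated cultures to give inhibition.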

[5] = NCI Yeast Anticancer Drug Screen. Data for the bub3 strain (AID 167); details: S. cerevisiae bub3 mutant strain, at 50.0 µM, active compounds read high
In short: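 Part of a panel of yeast mutants defective in DNA damage repair or cell cycle regulation. Each strain is grown with compound, and inhibition is calculated relative to solvent-treated cultures.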

[6] = NCI Yeast Anticancer Drug Screen. Data for the mlh1 rad18 strain (AID 175); details: S. cerevisiae mlh1 rad18 strain growth inhibition; at 50.0 µM; active compounds read high
In short: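 Read-out is yeast growth inhibition, calculated against vehicle-only controls. The compound was applied to a strain engineered with DNA damage repair alterations.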

Measured: growth inhibition

COc1cc(C(OC(C)=O)OC(C)=O)c(Cl)c(Cl)c1OC(C)=O
inactive: [1] 16.7% | [2] -2.25% | [3] 9.35% | [4] -5.3% | [5] 12.2% | [6] 18.6%

Cc1ccc(C)c2nc3c(C)ccc(C)c3cc12
inactive: [1] 22.5% | [2] 1.4% | [3] 13% | [4] -25.9% | [5] -0.45% | [6] 14.3%

O=[N+]([O-])c1ccc(-c2ccccc2CO)cc1
inactive: [1] -9.55% | [2] -10.2% | [3] -25.6% | [4] -33.5% | [5] -6.95% | [6] -26.6%

O=C(N(Cc1ccccc1)c1ccccc1)C(Cl)(Cl)Cl
active: [2] 76.8% | [3] 78% | [6] 78%
inactive: [1] 65.4% | [4] 30.1% | [5] 67%

O=C(CC(C(=O)c1cccs1)c1ccsc1)c1cccs1 (stereo unspecified)
inactive: [1] -23.8% | [2] -22.6% | [3] 0.85% | [4] 21% | [5] 25.8% | [6] -38.7%

C/C(O)=C(/C=NC(=S)c1ccncc1)C(=O)Nc1ccccc1
inactive: [1] -36.8% | [2] -1.8% | [3] -49% | [4] -26.5% | [5] -45.1% | [6] -36.3%

COc1nc(N)c2[nH]cnc2n1
inactive: [1] 0.95% | [2] 21.4% | [3] 2.05% | [4] 21.4% | [5] 5.15% | [6] 3.4%

COc1cc(CCCO)ccc1O
inactive: [1] 0.85% | [2] 13.8% | [3] 0.25% | [4] -48.1% | [5] 9.1% | [6] -4.1%

CC(=O)OCC(OC(C)=O)C1OC(OCc2ccccc2)C(OC(C)=O)C(OC(C)=O)C1OC(C)=O (stereo unspecified)
inactive: [1] -10.1% | [2] -4.2% | [3] -17.6% | [4] 44% | [5] -3% | [6] -5.85%

C/C=C\C(=O)OC1CCC(C2CCCCC2)CC1 (stereo unspecified)
inactive: [1] 25.3% | [2] 9.3% | [3] 14.8% | [4] 1.25% | [5] 56.6% | [6] -2.15%

CC1(C)N=C(N)N=C(N)N1c1cccc(CSc2ccccc2)c1
inactive: [1] -14.2% | [2] -11.8% | [3] -20.8% | [4] 7.2% | [5] -18.1% | [6] -19.6%

C/C(=N/NC(=S)NNC(=S)N(C)c1ccccc1)c1nccc2ccccc12
active: [1] 85.8% | [2] 87% | [3] 86% | [4] 79.2% | [5] 76.6% | [6] 79.8%

O=C1CCNC(=O)N1
inactive: [1] 33.7% | [2] -7.35% | [3] 4.75% | [4] 21.1% | [5] -10.2% | [6] 23.4%

O=P(Nc1ccc(Cl)cc1)(c1ccc(Cl)cc1)c1ccc(Cl)cc1
inactive: [1] 17.6% | [2] 6.05% | [3] 4.05% | [4] -16.1% | [5] -0.15% | [6] 20.9%

COC1=C(C(C2=C(OC)CC(C)(C)CC2=O)c2ccc3c(c2)OCO3)C(=O)CC(C)(C)C1
inactive: [1] 31.6% | [2] 7.7% | [3] -9.05% | [4] 0.3% | [5] -0.65% | [6] 11.9%

COc1cccc2c1C(=O)c1c(O)c3c(c(O)c1C2=O)CC(O)(C(C)=O)CC3OC1CC(NC(=O)C(CCCCN)NC(=O)C(N)CCN)C(O)C(C)O1 (stereo unspecified)
inactive: [1] 9.1% | [2] -1.15% | [3] -0.5% | [4] 12.8% | [5] 15.9% | [6] 14.6%

COc1cc(OC)c(C(C)=O)cc1OC
inactive: [1] -9.2% | [2] -13.9% | [3] -3.15% | [4] -2.8% | [5] 6.3% | [6] 6.7%

C/C=C/C=C1/OC(C)=C(C(=O)OCC)C1=O
inactive: [1] 7.95% | [2] -15.6% | [3] 6.55% | [4] 11.4% | [5] -8.95% | [6] -1.9%

O=[N+]([O-])c1ccc(S(=O)(=O)/N=C/c2ccccc2)cc1
inactive: [1] 2.2% | [2] 9.25% | [3] 8.75% | [4] 14.7% | [5] 14.4% | [6] 12.3%

COC1OC(COC(c2ccccc2)(c2ccccc2)c2ccccc2)C(OS(=O)(=O)c2ccc(C)cc2)C(OC(=O)c2ccccc2)C1OC(=O)c1ccccc1 (stereo unspecified)
inactive: [1] 0.1% | [2] -6.7% | [3] -1.15% | [4] -7.35% | [5] 0.3% | [6] 27.9%

CC#Cc1c(C#CC)c(OC)c2c(c1OC)C(=O)c1ccccc1C2=O
inactive: [1] -20.9% | [2] -29.3% | [3] -26.2% | [4] 3.3% | [5] -8.2% | [6] -25.1%

OCCN(CCO)c1ccc2c(C(F)(F)F)cc(C(F)(F)F)nc2n1
inactive: [1] 0.45% | [2] -8.25% | [3] 15.8% | [4] 0.7% | [5] 10.6% | [6] 16.1%

CCOC(=O)c1[nH]c(Cc2[nH]c(Cc3[nH]c(C(=O)OCC)c(C)c3C(=O)OCC)c(C(=O)OCC)c2C)c(C(=O)OCC)c1C
inactive: [1] 36.1% | [2] 21.2% | [3] 45.2% | [4] 37.5% | [5] 24.7% | [6] 8.55%

O=C(O)C(Cc1ccccc1)N1C(=O)c2ccccc2C1=O (stereo unspecified)
inactive: [1] 1.7% | [2] -17.5% | [3] -35.6% | [4] -19.6% | [5] -36.5% | [6] 5.55%

CC1(C)OC2C3COc4nc5c(N)ncnc5n4C(O3)C2O1 (stereo unspecified)
inactive: [1] -6% | [2] -5.2% | [3] -8.85% | [4] -5.05% | [5] -8.1% | [6] -9.9%

O=[N+]([O-])c1ccc(/C=C(/c2ccc([N+](=O)[O-])o2)S(=O)(=O)C(Cl)(Cl)Cl)cc1
active: [1] 96.7% | [2] 97.2% | [3] 98.3% | [4] 97.1% | [5] 90.1% | [6] 97.8%

OC1CC2COCC2CC1O (stereo unspecified)
inactive: [1] 22.6% | [2] 1.7% | [3] 11.1% | [4] 6.9% | [5] 4.4% | [6] 10%

COC(=O)C(Cc1nc2ccc(Cl)cc2[nH]c1=O)C(=O)C(=O)Nc1cc(C)ccc1C (stereo unspecified)
inactive: [1] -19.2% | [2] 4.85% | [3] -33% | [4] -35.6% | [5] -26.4% | [6] 14.5%

CC(Sc1ncnc2[nH]ncc12)C(N)=O (stereo unspecified)
inactive: [1] -22.5% | [2] -16.4% | [3] -18.4% | [4] -6.6% | [5] 5% | [6] 0.95%

Cc1cccc(C[P+](C/C=C/c2ccccc2)(c2ccccc2)c2ccccc2)c1
active: [1] 98.8% | [2] 99.7% | [3] 99.7% | [4] 99% | [5] 99.5% | [6] 99.5%

c1ccc(-c2cc(-c3ccncc3)c(-c3ccccc3)nn2)cc1
inactive: [1] 7.85% | [2] 7.8% | [3] 24% | [4] 22% | [5] -1.1% | [6] 36.4%

Oc1cc(-n2cccn2)c(O)cc1-n1cccn1
inactive: [1] 23.1% | [2] -4.75% | [3] 15.3% | [4] 5.25% | [5] 12.2% | [6] -39%

C(#[C][Sn]([c]1ccccc1)([c]1ccccc1)[c]1ccccc1)c1ccccc1
active: [1] 98.3% | [2] 95.5% | [3] 97.8% | [4] 98.5% | [5] 98.8% | [6] 98.6%

O=c1[nH]c2cc(Cl)ccc2nc1/C=C(\O)c1ccccc1O
inactive: [1] 3.35% | [2] -13.3% | [3] -11.2% | [4] -8.4% | [5] -28.3% | [6] -0.8%

COC1(OC)c2no[n+]([O-])c2C(OC)(OC)c2c1no[n+]2[O-]
inactive: [1] -11.7% | [2] -4.8% | [3] -6.35% | [4] 19.1% | [5] 20.6% | [6] -4.35%

O=[N+]([O-])c1ccc(/C=C/c2csnn2)cc1
inactive: [1] -16.7% | [2] -31.8% | [3] -13.8% | [4] 22% | [5] 2% | [6] -24.6%

Cc1cn(C2CC(O)C(CO)O2)c(=O)nc1N1CCCCCCC1 (stereo unspecified)
inactive: [1] -6.85% | [2] -4.8% | [3] -11.3% | [4] -12.3% | [5] 4.85% | [6] 0.3%

CCc1nc(N)nc(N)c1-c1ccc(NCCN)c(N)c1
inactive: [1] 3.4% | [2] 6.35% | [3] 5.15% | [4] -6.05% | [5] 12.2% | [6] 8.5%

O=C(Nc1cccc(Cl)c1)C(Br)C(Br)c1ccccc1 (stereo unspecified)
active: [1] 97.8% | [2] 99.2% | [3] 99.3% | [4] 99.2% | [5] 98.5% | [6] 98.7%

C[C@]12CCC[C@H](O)[C@H]1O2
inactive: [1] -6.45% | [2] 3.25% | [3] -16.1% | [4] 0.55% | [5] 0.5% | [6] -10.2%

ClCC/C(=C(/Cl)c1ccccc1)c1ccccc1
inactive: [1] -0.65% | [2] 5.6% | [3] 6.65% | [4] 4.8% | [5] -14.3% | [6] 3.1%
